Only some compounds are listed: those with a hit (about 2.7% of all), similar ones and a draw of the others.
Wnt act: Wnt/beta-catenin pathway activators, primary screen, cell-based, plate reader, single point; activation, % at 9.35 µM; AID 743398, 2014; Wnt/beta-catenin reporter cell assay, activator; 300,000 tested, 1.2% active; in the data active means activation above about 30%, passing the limit was not always enough; inconclusive means no clear call, values can overlap the other calls;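 further: 0% = neutral control wells and 100% = positive control wells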
MITF act: activators of MITF-driven TRPM1 promoter reporter, primary screen, cell-based, SK-MEL-5, luciferase, single point. 300,000 tested, 0.75% active. activation, % at 12.5 µM. SK-MEL-5 TRPM1-promoter luciferase, 24 h; % of positive control, neutral wells = 0;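 active means mean activation of at least 80% with every replicate also reaching 80%; inconclusive means mean reaches 80% but some replicate falls short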;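 further: 0% = neutral control wells and 100% = parthenolide positive control wells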
CFTR F508del cor: F508del CFTR correction, initial screen, CFBE line, single point. CFBE cells, YFP halide quenching; stimulated with forskolin plus potentiator P3; % fluorescence drop versus neutral controls. activity (quench increase), % at 7.58 µM. 350,000 tested, 0.36% active. AID 720511, 2013;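 active means mean added fluorescence quench of at least 8% versus neutral control, with both replicates also reaching 8%; inconclusive means only one of the mean or replicate conditions met; inactive means mean below 8% and not both replicates reaching 8%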;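 further: cells transiently co-express mutant CFTR-F508del with the halide-sensitive YFP; corrector assay measuring rescue of mutant channel to the surface after 24 h compound exposure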
GSIS activator: GLuc luminescence reporter in INS-1E cells, primary screen for activators of glucose-dependent secretion of insulin; INS-1E GLuc reporter insulin secretion, 2-3 h; activation, % at 16.6 µM; 370,000 tested, 0.61% active;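 active means lowest replicate activation of at least 40%, so every replicate reaches that level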;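 further: 0% = median of neutral control wells and 100% = median of IBMX positive control wells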
HIV Env fusion: inhibitors of HIV-1 Env-driven cell-cell fusion, primary screen, HeLa-JRFL effector, CEM21 target cells, luciferase; 360,000 tested, 1.1% active; inhibition, % at 12.3 µM;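 active means mean replicate inhibition score of at least 50 and every replicate individually at or above 50; inconclusive means only one of the two criteria met; inactive means mean below 50 and not all replicates reaching 50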;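 further: 0% = plate neutral controls and 100% = maraviroc near 300 nM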
* marks the source's active call; other numbers are inactive results; ? = inconclusive; . = not tested or not shown; [ ] = another dose, or the depositor's remark.

SMILES | Wnt act | MITF act | CFTR F508del cor | GSIS activator | HIV Env fusion
c1cc(-c2noc(CCC3CCCC3)n2)ccn1 | . | 24 | . | . | .
CC(=O)c1c(C)[nH]c(C(=O)Nc2ccc(S(=O)(=O)N(C)C)cc2)c1C | 28 | 0 | 0 | -3 | -7
Cc1ccc(C2=NN3C(=O)c4ccccc4C3C2)cc1 (stereo not given) | 39* | 31 | 1 | -18 | -7
O=C(/C=C/c1c(F)cccc1Cl)Nc1nc2ccccc2[nH]1 | 37* | ? | . | . | -67
CC(CCc1ccccc1)NC(=O)c1ccccc1Cl (stereo not given) | 0 | -1 | -2 | 3 | -1
Cc1ccc(S(=O)(=O)N(C)C[C@H]2Oc3c(NS(=O)(=O)c4cn(C)cn4)cccc3C(=O)N([C@H](C)CO)C[C@@H]2C)cc1 | . | . | 0 | -3 | -10[16.7 µM]
CCC(C)(CC(=O)Nc1nccs1)c1ccccc1 (stereo not given) | 2 | -6 | -2 | 41* | 17
Cc1c(CCOC(=O)C23CC4(C)CC(C)(CC(C)(C4)C2)C3)sc[n+]1CC(=O)c1ccccc1 | -2 | -73 | 3 | 104 | 62*
CC1(C)CC(=O)C2=C(C1)Nc1ccccc1NC2c1ccc2c(c1)OCO2 (stereo not given) | 44* | . | . | . | -106
Cc1cccc(OCCCC(=O)Nc2ccc(Cl)c(S(=O)(=O)N3CCOCC3)c2)c1 | -5 | -29 | -1 | -19 | 62*
O=C(Nc1cccc([N+](=O)[O-])c1)c1ccc2c(c1)OCCO2 | 47* | 62 | . | 8 | -40
C[C@@H]1CN(C(=O)c2cc(COc3cccc(C(F)(F)F)c3)on2)C[C@H](C)O1 | 23 | 103* | 0 | -1 | -54
CC(C)NC(=O)N[C@H]1C=C[C@H](CC(=O)O)O[C@@H]1CO | . | . | -2 | 10 | 4[16.7 µM]
O=C1[C@H]2[C@@H](c3ccc(F)cc3)N3C(=O)N(c4ccccc4)C(=O)[C@@]3(Cc3ccccc3)[C@H]2C(=O)N1C1CCCCC1 | -3 | 0 | 1 | . | 107*
O=C(c1ccccc1)c1ccc2nc(-c3ccc(NC(=O)c4ccccc4F)cc3)[nH]c2c1 | . | -8 | . | 197* | .
CC(=O)N(Cc1ccc(F)cc1)C1=C(NCCc2ccccc2)C(=O)c2ccccc2C1=O | -43 | -103 | . | . | 84*
COc1cccc(NC(=O)C[C@@H]2CC[C@H]3[C@H](COc4ccc(NC(=O)C5CCOCC5)cc4C(=O)N3C)O2)c1 | . | . | 2 | 1 | -2[16.7 µM]
C[C@H](CO)N1C[C@H](C)[C@@H](CN(C)C(=O)c2ccncc2)Oc2ncc(C#CC3CC3)cc2C1=O | . | . | 1 | 2 | -9[16.7 µM]
Cc1cc(NS(=O)(=O)c2ccc(NC(=O)c3oc4ccccc4c3C)cc2)no1 | . | -11 | . | . | 57*
COc1ccc(S(=O)(=O)N(C)C[C@H]2Oc3ccc(NC(=O)CCCCCC(=O)Nc4ccccc4N)cc3CC(=O)N([C@H](C)CO)C[C@H]2C)cc1 | . | . | 0 | 3 | 11[16.7 µM]
Cc1ccc(C(=O)Nc2ncc(Cc3ccc(F)cc3)s2)o1 | 65* | 144* | . | . | -146
COc1ccc(NC(=O)CSc2ncc(-c3ccc(F)cc3)n2Cc2ccco2)cc1 | 2 | 3 | . | . | -84
CN1c2ccc(-c3ccccc3)cc2[C@@H]2[C@@H](CCN2C(=O)Cc2cccnc2)[C@@H]1CO | . | . | -4 | -2 | .
C[C@@H]1CCCCO[C@H](CN(C)C(=O)CCC(F)(F)F)[C@H](C)CN([C@H](C)CO)C(=O)c2cc(NC(=O)CCC(F)(F)F)ccc2O1 | . | . | 0 | -6 | 87*[16.7 µM]
CN(C(=O)c1ccccc1OC1CCN(S(C)(=O)=O)CC1)C1CCOC1 (stereo not given) | 0 | 10 | 8.5* | 12 | -9
SMILES | Wnt act | MITF act | CFTR F508del cor | GSIS activator | HIV Env fusion
CO[C@@H]1CN(C)C(=O)c2cc(NC(=O)Nc3c(C)noc3C)ccc2OC[C@@H](C)N(C)C[C@@H]1C | . | . | 9.6* | 10 | -10[16.7 µM]
O=[N+]([O-])c1cc(Cl)ccc1-c1nc(-c2ccccc2)no1 | 51* | 47 | . | -13 | -160
COc1ccc(CCNS(=O)(=O)c2cccc(F)c2)cc1OC | . | -7 | . | . | -38
CCC(=O)N1CC2(CN(C(=O)CN3CCOCC3)C2)c2c([nH]c3cc(OC)ccc23)[C@H]1CO | . | . | 0 | 4 | .
COc1ccc2c3c([nH]c2c1)[C@@H](CO)N(Cc1ccncc1)CC31CN(CC2CCOCC2)C1 | . | . | 4 | 16 | .
O=C(C[C@H]1CC[C@H](NC(=O)C2CC2)[C@H](CO)O1)NCCCN1CCOCC1 | . | . | -1 | 0 | 10[16.7 µM]
CCOc1ccccc1NC(=O)NC1CCCc2ccccc21 (stereo not given) | 1 | 1 | 0 | -5 | 59*
COC(=O)C[C@@H]1C=C[C@H](NC(=O)c2cnccn2)[C@@H](CO)O1 | -3 | . | -1 | 16 | -7
CC(C)(C)N1CC(C(=O)Nc2ccc(S(=O)(=O)N3CCCCC3)cc2)CC1=O (stereo not given) | -2 | -8 | 0 | 8 | 0

Assay outcomes as filed in PubChem.
